As a reminder, the inhibition is the change of the read-out against control, counted positive when it falls.

In assay [1] the target is Serine/threonine-protein kinase PAK 6 (Homo sapiens) (UniProt Q9NQU5). The conditions noted are these: at 1 µM.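 Further: values are mean percent inhibition of PAK6 kinase.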
Assay [2] concerns Tyrosine-protein kinase ABL1 (Homo sapiens), P00519 [E255K]. To be noted: at 0.1 µM.
Assay [3] has the same test system. The conditions noted are these: at 1 µM.
For assay [4], the system named is Tyrosine-protein kinase ABL1 (Homo sapiens), P00519 [H396P]. To be noted: at 0.1 µM.
Assay [5] shares this test system. The conditions noted are these: at 1 µM.
Assay [6] deals with Tyrosine-protein kinase ABL1 (Homo sapiens), P00519 [M351T]. The conditions noted are these: at 0.1 µM.
Assay [7] has the same test system. The conditions noted are these: at 1 µM.
Assay [8] deals with Tyrosine-protein kinase ABL1 (Homo sapiens), P00519 [Q252H]. The conditions noted are these: at 0.1 µM.
The test system is the same in assay [9]. To be noted: at 1 µM.
In assay [10] the test system is Tyrosine-protein kinase ABL1 (Homo sapiens), P00519 [T315I]. To be noted: at 0.1 µM.

The structures appear in SMILES notation.

Chain of Serine/threonine-protein kinase PAK 6 (Homo sapiens) (Q9NQU5 whole entry, looked up): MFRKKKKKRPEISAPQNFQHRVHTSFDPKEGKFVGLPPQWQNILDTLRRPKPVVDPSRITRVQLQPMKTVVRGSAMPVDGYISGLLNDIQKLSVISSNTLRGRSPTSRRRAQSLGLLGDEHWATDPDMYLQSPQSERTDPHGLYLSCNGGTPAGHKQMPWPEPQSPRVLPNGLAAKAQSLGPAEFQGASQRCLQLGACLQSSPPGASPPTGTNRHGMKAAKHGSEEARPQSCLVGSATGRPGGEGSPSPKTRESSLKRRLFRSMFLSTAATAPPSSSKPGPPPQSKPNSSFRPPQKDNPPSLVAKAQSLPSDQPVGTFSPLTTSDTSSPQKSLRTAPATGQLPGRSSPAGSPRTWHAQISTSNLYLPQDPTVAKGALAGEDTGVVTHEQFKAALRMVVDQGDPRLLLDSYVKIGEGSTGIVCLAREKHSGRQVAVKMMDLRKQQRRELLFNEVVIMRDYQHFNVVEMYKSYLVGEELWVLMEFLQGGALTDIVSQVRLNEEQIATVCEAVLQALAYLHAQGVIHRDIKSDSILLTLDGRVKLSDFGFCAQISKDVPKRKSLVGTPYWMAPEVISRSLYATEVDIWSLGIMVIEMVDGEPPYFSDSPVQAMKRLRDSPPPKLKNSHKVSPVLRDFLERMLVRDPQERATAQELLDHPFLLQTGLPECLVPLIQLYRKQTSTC

`O=C1NC(=O)C(c2cccc(Cl)c2)=C1Nc1ccc(Cl)c(C(=O)O)c1`: the inhibition was -4.4% in [1]; 1.78% in assay [2]; 3.24% in assay [3]; 2.08% in [4]; 6.18% in assay [5]; 2.29% in [6]. Besides, the inhibition in assay [7] was determined as 5.05%; in [8], 2.43%; in assay [9] it was 4.98%; in assay [10] it was 1.3%.

Take `c1ccc(-c2n[nH]cc2-c2ccnc(-c3ccc(OCCN4CCOCC4)cc3)c2)nc1`: the inhibition in assay [1] was determined as 3.66%; in assay [2], 9.49%; in assay [3], 47.8%; in assay [4], 19.5%; in [5], 70.9%; in assay [6], 22.1%. For the same molecule, the inhibition is 69.1% in assay [7], 11.9% in assay [8], 51.8% in assay [9] and 1.78% in [10].

As to `COC(=O)Nc1nc2ccc(Sc3ccc(NC(=O)Nc4cc(C(F)(F)F)ccc4F)cc3)cc2[nH]1`, the inhibition was 1.21% in [1]; -1.69% in [2]; 14.8% in [3]; 2.95% in [4]; 49.9% in assay [5]; 33.2% in assay [6]. Besides, the inhibition in assay [7] was found to be 70.2%; in [8], 26.9%; in [9], 70.7%; in assay [10], 27.7%.

For `CNC(=O)c1cncc(/C=C/c2c(C)cccc2C)c1`, the inhibition in assay [1] came to 2.54%; in [2] it was 8.21%; in assay [3] it was 50.1%; in assay [4], 17.2%; in assay [5], 61.5%; in assay [6], 16.9%. For the same molecule, the inhibition in assay [7] amounted to 63.8%; in assay [8], 14.5%; in assay [9], 60.2%; in [10], 1.83%.

`COc1cccc(/C=N/Nc2ncnc3c2cnn3-c2cccc(OC)c2)c1`: the inhibition in [1] is -7.63%; in assay [2] it was 7.5%; in assay [3], 34.4%; in assay [4], 9.64%; in assay [5], 41.8%; in [6] it was 7.51%. Further, the inhibition is 42% in assay [7], 12.9% in [8], 54.9% in [9] and 3.28% in assay [10].

Regarding `COc1ccc2cc(-c3c(-c4ccncc4)nc(-c4ccc([S+](C)[O-])cc4C)n3C)ccc2c1` (stereo not given), the inhibition in assay [1] was 1.24%; in assay [2], -1.36%; in assay [3], 5.96%; in assay [4] it was 2.45%; in assay [5] it was 17.6%; in [6], 2.12%. Also, the inhibition stood at 19.8% in [7], 2.32% in [8], 18% in assay [9] and 9.26% in [10].

For `COc1cc2ncn(-c3cc(OCc4ccccc4C(F)(F)F)c(C(C)=O)s3)c2cc1OC`, the inhibition in [1] was -3.04%; in assay [2] it was 1.66%; in [3] it was 4.89%; in assay [4], 4.51%; in assay [5] it was 5.12%; in [6] it was 1.37%. Also, the inhibition in assay [7] was found to be 6.24%; in assay [8], 4.93%; in assay [9], 4.96%; in assay [10] it was 1.88%.

In the case of `NS(=O)(=O)c1ccc(N/N=C2\C(=O)Nc3ccc(-c4cnco4)cc32)cc1`, the inhibition in assay [1] was -6.6%; in assay [2], 1.82%; in assay [3], 7.02%; in assay [4], 3.45%; in assay [5] it was 15.5%; in assay [6], 0.98%. Further, the inhibition in assay [7] stood at 17.7%; in [8] it was 3.05%; in [9], 13.3%; in [10] it was 0.71%.

Turning to `COc1cccc(-n2cnc3c(N/N=C/c4ccncc4)ncnc32)c1`, the inhibition in assay [1] turned out to be 3.44%; in assay [2] it was 30.8%; in assay [3] it was 80.2%; in assay [4], 47.1%; in assay [5] it was 87.1%; in [6], 44.7%. The inhibition in [7] came out at 88.1%; in assay [8] it was 40.1%; in assay [9] it was 84.2%; in assay [10] it was 1.94%.

With `CN(C)CCOc1ccc(-c2cc(-c3ccc4c(c3)CCC4=NO)c(-c3ccncc3)o2)cc1`, the inhibition is 1.93% in [1]; -1.95% in assay [2]; 7.95% in [3]; 1.96% in assay [4]; 20.9% in assay [5]; 3.15% in assay [6]. Besides, the inhibition was 19.9% in assay [7], 4.54% in assay [8], 34.5% in [9] and 1.35% in assay [10].

In the case of `C[C@@H](Oc1cc(-n2cnc3ccc(OCC4CCN(C)CC4)cc32)sc1C(N)=O)c1ccccc1Cl`, the inhibition is -3.14% in assay [1]; 0.13% in assay [2]; 4.51% in assay [3]; 2.87% in assay [4]; 9.39% in [5]; -0.56% in assay [6]. Also, the inhibition in assay [7] was 5.2%; in [8] it was 4.18%; in assay [9], 8.32%; in assay [10] it was -2.27%.

`O=C(Nc1n[nH]c2cc(-c3ccccc3)ccc12)C1CC1`: the inhibition is -4.61% in assay [1]; 10.5% in [2]; 46.5% in assay [3]; 20.2% in [4]; 67.5% in assay [5]; 19.3% in assay [6]. Further, the inhibition in assay [7] turned out to be 68.6%; in [8], 14%; in assay [9], 48.4%; in assay [10], 36.3%.

In the case of `COc1cc(Nc2ncc3c(C)nc(-c4cccc(C(F)(F)F)c4)n3n2)cc(OC)c1OC`, the inhibition in [1] was found to be 11.2%; in [2], 2.21%; in assay [3] it was 7.54%; in assay [4] it was 5.06%; in assay [5], 12.7%; in assay [6] it was 1.36%. Also, the inhibition in assay [7] came to 10.8%; in assay [8], 4.02%; in [9] it was 13.4%; in assay [10] it was 3.13%.

As to `CCc1nccc2c1nc(-c1nonc1N)n2CC`, the inhibition in [1] was -8.78%; in assay [2], -0.36%; in assay [3], 0.91%; in [4], 1.08%; in assay [5] it was 1.44%; in assay [6], -0.68%. Also, the inhibition was 3.2% in assay [7], 0.51% in assay [8], 3.64% in assay [9] and -0.7% in assay [10].

Regarding `CCc1ccc(Oc2nccc(-c3c(-c4ccc(F)cc4)ncn3C3CCNCC3)n2)cc1`, the inhibition in assay [1] is 2.92%; in [2], 0.49%; in assay [3], 4.7%; in assay [4] it was 3.35%; in assay [5] it was 3.77%; in [6] it was 0.72%. The inhibition in [7] was determined as 1.75%; in assay [8], 3.25%; in assay [9] it was 3.37%; in assay [10], 2.83%.

`COc1ccc(-c2ccc3c(NC(=O)C4CC4)n[nH]c3n2)cc1`: the inhibition was -4.51% in assay [1]; 0.71% in assay [2]; 9.06% in assay [3]; 3.91% in assay [4]; 28% in [5]; 1.26% in assay [6]. Also, the inhibition in assay [7] worked out at 27.1%; in [8] it was 0.06%; in assay [9] it was 13.6%; in assay [10], 2.42%.

With `Clc1ccc(CNc2nccc(-c3cnn4ncccc34)n2)cc1`, the inhibition in [1] is -0.19%; in [2], 4.07%; in assay [3], 3.72%; in assay [4], 4.81%; in [5], 5.52%; in assay [6], 4.62%. Further, the inhibition in assay [7] came to 3.11%; in assay [8] it was 2.33%; in assay [9] it was 6.07%; in [10] it was 0.52%.
